Screens (PubChem BioAssay)
HT1080NT lethal: kills 2HG-producing HT-1080-NT fibrosarcoma cells; HT-1080-NT fibrosarcoma viability, CellTiter-Glo ATP luminescence, 48 h; Potency, µM (titrated, usually from 46.1 µM), for the others: at the top dose activity, negative = less viability, actives largely listed as cytotoxic; actives 1.6% (n = 360,000); AID 686970;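 also: NT is the 2HG producing partner of a matched IDH1 knockdown line; potency is read from the fitted curve at half-maximal effect; 0% = DMSO-treated cells and -100% = media-only wells without cells; nearly all actives have a fitted effect of over 55% in size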
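Read-out is CellTiter-Glo luminescence after 10 minutes at room temperature, following 48 hours' compound treatment of HT-1080-NT cells (750 cells/well, RPMI, 5% FBS, 37 degrees C).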
HT1080 IDH1KD tx: HT-1080 IDH1 knockdown cell toxicity (counter line) | Potency, µM (titrated, usually from 46.1 µM), for the others: at the top dose activity, negative = toxicity, actives largely listed as cytotoxic | actives 2% (n = 360,000) | AID 686971 | HT-1080 IDH1 knockdown viability, ATP luminescence, 48 h;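 also: potency is read from the fitted curve at half-maximal effect; 0% = DMSO wells and -100% = cell-free medium wells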
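Using the IDH1-knockdown HT-1080 line run in the same batch and compound series as the NT line, viability after 48 h at 37 °C was determined by CellTiter-Glo luminescence and expressed as % activity.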
ELG1 DNA repair: inhibitors of ELG1-dependent DNA repair in HEK293T cells. HEK293T ELG1-luciferase reporter, luminescence, 16 h; DNA damage induced by 5-fluorouridine. Potency, µM (top dose mostly 46.1 µM), inactives show top-dose activity change, negative = inhibition, most hits filed as inhibitors. actives 2.3% (n = 330,000); also: potency is read from the fitted curve at half-maximal effect; nearly all actives have a fitted effect of over 55% in size
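Luminescence from the luciferase reporter, measured 30 min after ONE-Glo reagent at room temperature, was the read-out. Beforehand, 2,000 cells per well were exposed for 16 hr at 37 °C to 5-fluorouridine together with compound or vehicle.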
IL-1B inflam inh: blocks inflammasome-driven IL-1 beta release. THP-1 LPS/ATP IL-1B secretion, AlphaLISA, 16 h; stronger effect = lower value. activity change, % at 57.5 µM. actives 4.7% (n = 360,000); in the data active = activity change below about -50%; inconclusive = mostly about -30% to -49%
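THP-1 cells pretreated 1 hr with compounds (up to 57.5 uM final), then stimulated with LPS (250 ng/mL final) plus ATP (1.25 mM final); secreted IL-1B measured by AlphaLISA after 16 hr, decreased signal indicating inhibition.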
DT40 TDP1 no CPT: qHTS for Inhibitors of human tyrosyl-DNA phosphodiesterase 1 (TDP1): qHTS in cells in absence of CPT; DT40 Tdp1-/- hTDP1 cells, no CPT, ATP luminescence, 48 h; Potency, µM (series often up to 46.2 µM), for inactives: at the highest dose activity change, negative = growth inhibition, hits mostly inhibitors; actives 15% (n = 420,000); also: potency is read from the fitted curve at half-maximal effect; nearly all actives have a fitted effect of over 55% in size
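Luminescent ATP content (CellTiter-Glo) served as the growth readout. Knockout chicken DT40 cells expressing human TDP1 were exposed to compounds without camptothecin for a minimum 48 hr at 37 °C.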
DT40 TDP1 CPT: DT40-hTDP1 cell growth loss with CPT; chicken DT40 Tdp1-/-;hTDP1 cells + 20 nM CPT, ATP luminescence, 48 h; Potency, µM (doses to about 46.2 µM), for the others: at the highest dose activity change, negative = growth inhibition, usual class: inhibitors; actives 12% (n = 420,000); AID 686979; also: potency is read from the fitted curve at half-maximal effect; nearly all actives have a fitted effect of over 55% in size
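Chicken DT40 Tdp1-/- cells stably complemented with human TDP1 were seeded at 400 cells/well in medium containing 20 nM camptothecin, exposed to pin-transferred compounds, and grown at 37 °C for at least 48 hr. Viability was read as ATP luminescence.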
An asterisk follows results filed as active; ? = inconclusive; nt = not tested or not shown. In the library only some 19% were active in any assay of this set; here they are far more common. Unless noted, calls follow the shape of the dose curve; as a rule, active = well fitted curve in the direction sought with a large enough effect; inconclusive = small, poorly fitted or top-dose-only effect, or another doubt; inactive = no such curve, though single readings can be large; an effect the other way counts as inactive or inconclusive. Unless noted, % is scaled to controls: 0 for no effect and ±100 for the full control effect.

SMILES	HT1080NT lethal	HT1080 IDH1KD tx	ELG1 DNA repair	IL-1B inflam inh	DT40 TDP1 no CPT	DT40 TDP1 CPT
COc1cccc(CSc2nc3ccccc3c3nc(CCn4c(C)nc5ccccc54)nn23)c1	nt	nt	nt	nt	-26%	?
CCN(CC)c1ccc(/C=N/N=C(N)N)c(O)c1	1µM*	1.6µM*	-10%	0	0.65µM*	0.65µM*
O=C(OCc1cc(=O)n2ccsc2n1)C1(c2ccccc2)CC1	11%	8%	nt	49	-30%	-20%
CC(=O)N1CCCc2cc(S(=O)(=O)N(Cc3ccccc3)C(C)C)ccc21	nt	nt	nt	nt	16µM*	15µM*
CCCCn1c(NCc2ccc3c(c2)OCO3)nc2ccccc21	-27%	-29%	-14%	-51*	26µM*	?
O=C(c1ccc2c(c1)OCO2)c1cn(Cc2ccc(Cl)cc2)c2ccc(F)cc2c1=O	nt	nt	nt	nt	21µM*	?
CCOc1cc(NC(=O)c2cnccn2)c(OCC)cc1NC(=O)c1cccc(F)c1	nt	nt	9%	nt	nt	nt
Cc1cccc(-n2ncc3c2CCCC3NC(=O)CN2CCOC2=O)c1C (stereo not drawn)	23%	24%	7%	16	8%	-1%
Cc1ccc(NC(=O)C2CCN(S(=O)(=O)c3cccs3)CC2)cc1	-7%	-19%	-12%	-26	?	?
COc1ccc(-c2noc(CCCC(=O)NC3CCCCC3)n2)cc1	-26%	?	-1%	-29	23µM*	21µM*
CCn1nnnc1SCC(=O)NC1Cc2ccccc2C1	0%	4%	-1%	3	-9%	-1%
N#Cc1cc2ccncc2c2ccccc12	-4%	-11%	nt	-26	8.2µM*	?
O=C(Nc1ccc(Cl)c(C(F)(F)F)c1)[C@@H]1CC=C[C@@H]2CCN(C3CC3)C(=O)[C@@H]21	11%	9%	nt	-9	?	?
COc1cccc(Cn2c(=O)c(-c3cccs3)nc3cnc(N(C)C)nc32)c1	nt	nt	nt	nt	15%	1%
Cc1ccc(C(C)C)c(OCC(=O)NNCC(=O)Nc2cccc(F)c2)c1	0%	-8%	-14%	?	15µM*	15µM*
O=C(Nc1cc(-c2nc3cc(Cl)ccc3o2)ccc1Cl)c1cc2ccccc2o1	nt	nt	nt	nt	20%	5%
COc1ccc(CNCCCSc2ncccn2)cc1OC	-3%	-5%	3%	-8	-18%	1%
CCS(=O)(=O)N1CCN(Cc2c[nH]c3ccccc23)CC1	3%	7%	16%	30	-29%	?
Cc1ccc(-c2nc(CSCC(=O)NCCN3CCN(Cc4ccccc4)CC3)c(C)o2)cc1	-7%	-11%	16µM*	-27	21µM*	?
CC1=CCC2C(=O)N(c3cccc(C(=O)N(C)C4CCCCC4)c3)C(=O)C2C1 (stereo not drawn)	5%	1%	-13%	-21	-25%	-29%
CCOc1ccc(NC(=O)CNC(=O)c2nn(-c3ccc(OC)cc3)c(=O)c3ccccc23)cc1	0%	1%	?	91	12µM*	-23%
CN(C)c1ccc(/C=C/c2sc3ccccc3[n+]2Cc2ccccc2)cc1	nt	nt	nt	nt	0.1µM*	0.11µM*
COc1ccccc1C(c1nnnn1CCc1ccccc1)N1CCCCCC1 (stereo not drawn)	?	?	-13%	-22	23µM*	?
CCc1ccc(-c2cc(C(=O)Nc3ccc(S(=O)(=O)NC(C)=O)cc3)c3ccccc3n2)cc1	-21%	-22%	?	8	?	?
CCCCCCCCCCCCCCCC(O)C[N+](C)(C)CCO (stereo not drawn)	7%	-2%	nt	-76*	3.3µM*	5.2µM*
SMILES	HT1080NT lethal	HT1080 IDH1KD tx	ELG1 DNA repair	IL-1B inflam inh	DT40 TDP1 no CPT	DT40 TDP1 CPT
O=C(Nc1ccc(NC(=O)c2cc3ccccc3o2)cc1)c1ccco1	?	-29%	9%	1	?	?
Clc1ccccc1-c1nnc2sc(-c3ccc(Br)o3)nn12	1%	-10%	6%	-52*	-23%	-27%
COc1ccccc1CNc1ncc(-c2ccccc2)n1C	-19%	-5%	5%	0	?	26µM*
NC(=O)CC(NC(=O)c1ccccc1)c1ccc(NC2CCC2)c([N+](=O)[O-])c1 (stereo not drawn)	4%	2%	-3%	-9	?	?
O=[N+]([O-])O[C@@H]1CO[C@H]2[C@@H]1OC[C@@H]2O	nt	nt	nt	nt	-12%	12%
CCO[C@H]1OC(C(=O)N2CCN(Cc3ccccc3)CC2)=C[C@@H](c2ccc(C(F)(F)F)cc2)[C@@H]1CCCO	-3%	-12%	-16%	-60*	15µM*	21µM*
COc1ccc(O)c(-c2cc(-c3ccccc3Cl)[nH]n2)c1	-10%	-13%	0%	27	-30%	?
C=CCNc1nc2c(c(=O)n(C)c(=O)n2C)n1CCCCCC	-1%	-10%	-14%	26	1.6µM*	3.3µM*
Cc1ccccc1NC(=O)Cc1nc(COC(=O)c2nccnc2N)cs1	-1%	1%	nt	-18	-16%	-10%
NS(=O)(=O)c1ccc(NCc2c(F)cccc2Cl)cc1	1%	-10%	-12%	-2	?	-21%
Cc1[nH]n(-c2ccc([N+](=O)[O-])cc2)c(=O)c1/C=N/N1CCOCC1	?	?	?	0	?	12µM*
O=C(Nc1cccc(-c2nc3ncccc3o2)c1)c1cc2ccccc2o1	-17%	-14%	?	25	23µM*	21µM*
